The list is not random: actives were taken first. Their share in the collection is about 1.7%.
FPR binder – human FPR ligand, with FPRL1 counter-screen | FPR-expressing cells, fluorescent ligand binding, flow cytometry | 0.74% of 24,000 active | inhibition, % (test concentration not listed) | AID 440 | P21462;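 note: 0% = buffer wells and 100% = receptor blocker peptide wells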
QS inhibitor – S. aureus quorum sensing inhibition. S. aureus RN6390 RNAIII-GFP reporter, AIP-induced, flow cytometry 3 h. inhibition, % at 2 µM. 0.3% of 24,000 active;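 active = share of bacteria positive for the green fluorescent reporter and its mean brightness both inhibited by 50% or more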;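 note: 0% = AIP-stimulated control and 100% = unstimulated bacteria without AIP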
Prostate diff – LNCaP prostate cell differentiation activation; AID 795; flow cytometry side scatter, 4 d; side scatter shift, % at 10 µM; 0.56% of 24,000 active;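 active = side scatter shift above 30%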;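 note: androgen-responsive LNCaP prostate cancer cells in charcoal-stripped serum medium; percent of cells past a gate set so DMSO wells show 10% shift; higher shift means more granular cells and more differentiation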
FPRL1 binder – ligands of human FPRL1, also counter-screen for FPR ligands. FPRL1-expressing cells, fluorescent ligand binding inhibition, flow cytometry. P25090. 0.3% of 24,000 active. inhibition, % (no concentration beside the values). AID 441;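 note: 0% = buffer alone and 100% = receptor blocker peptide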
Target sequence (P25090 whole entry, looked up): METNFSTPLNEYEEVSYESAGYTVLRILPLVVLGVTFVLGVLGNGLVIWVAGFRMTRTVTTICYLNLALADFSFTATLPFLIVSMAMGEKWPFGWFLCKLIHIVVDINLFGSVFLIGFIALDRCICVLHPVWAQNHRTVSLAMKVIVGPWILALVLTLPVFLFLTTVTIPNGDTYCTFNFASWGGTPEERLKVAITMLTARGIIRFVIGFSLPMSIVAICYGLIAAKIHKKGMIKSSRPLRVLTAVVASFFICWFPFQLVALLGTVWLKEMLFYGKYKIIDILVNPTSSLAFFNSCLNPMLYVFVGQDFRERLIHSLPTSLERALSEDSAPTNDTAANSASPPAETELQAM
Starred values were filed as active, the others as inactive; ? = inconclusive; nt = no result shown. Cut-off read from the data, not from the text of the source, unless noted: active = inhibition above about 30%; inconclusive = no clear call, values can overlap the other calls; inactive = below that.

SMILES	FPR binder	QS inhibitor	Prostate diff	FPRL1 binder
COc1cccc(OCC(=O)Nc2c(C(=O)Nc3ccc(OC)cc3OC)oc3ccccc23)c1	-2.3	1.9	36.0*	-6.6
CC(C)CCNC(=O)C(c1cccs1)N(CC1CCCO1)C(=O)Cn1nnc2ccccc21 (stereo not given)	9.4	-0.2	4.0	7.1
COc1ccccc1CNC(=O)C1CCN(Cc2nc(-c3ccc(Cl)cc3)oc2C)CC1	1.5	1.3	32.0*	-3.9
CCOc1ccc(C2CC(c3cccc(OC)c3)Nc3ncnn32)cc1 (stereo not given)	-2.8	-5.0	6.0	0.3
CCOC(=O)N1CCN(c2cc(NCCC(=O)O)c3c4c(onc24)-c2ccccc2C3=O)CC1	32.2*	10.7	0.0	60.6*
CC(C)OC(=O)c1cccnc1SCc1cc(=O)n2ccccc2n1	2.2	0.2	6.0	3.3
O=C(O)CCCNc1cc(N2CCC3(CC2)OCCO3)c2noc3c2c1C(=O)c1ccccc1-3	31.8*	24.4	5.0	73.3*
Cn1cccc1Cc1nnc(SCC(=O)Nc2ccc(F)cc2)n1-c1ccc(F)cc1	-1.0	-7.1	8.0	-1.2
Cc1nnc(SCC(=O)Nc2ccc(Br)cn2)[nH]c1=O	4.1	-2.4	5.0	1.9
O=C(NCCN1CCN(c2ccccc2)CC1)c1cccn2c(=O)c3ccccc3nc12	1.6	80.1*	0.0	2.9
CCC(C)(C(=O)NC1CCCC1)N(CC1CCCO1)C(=O)c1ccc2c(c1)OCO2 (stereo not given)	36.6*	-0.3	4.0	2.2
CSc1ccccc1NS(=O)(=O)c1ccccc1	30.9*	-13.5	7.0	29.1
Cc1ccsc1C1C2=C(CCCC2=O)Nc2ncnn21 (stereo not given)	8.8	-0.3	11.0	-2.4
CC(=O)c1cccc(NC2c3ccccc3C(=O)N2Cc2ccc3c(c2)OCO3)c1 (stereo not given)	-3.8	1.2	30.0*	-2.0
CCCOc1ccc(/C(O)=C2/C(=O)C(=O)N(CCCn3ccnc3)C2c2cccs2)cc1 (stereo not given)	6.3	nt	nt	1.1
CCCOc1ccc(C2C(C(=O)c3ccco3)=C(O)C(=O)N2CCCn2ccnc2)cc1 (stereo not given)	55.0*	nt	nt	-5.1
CCCC(=O)Nc1cc(-c2cn3cccnc3n2)ccc1OC	-1.4	-4.3	10.0	47.3*
O=C(Cc1nn[nH]n1)NCc1ccccc1Cl	2.9	2.0	3.0	-2.5
CCN(CC)CCNC(=O)c1cc2c(-c3ccc(Cl)cc3)nn(C)c2s1	-1.8	-0.9	40.0*	-6.6
N=c1c(C(=O)NC2CCCC2)cc2c(=O)n3ccccc3nc2n1C1CCCC1	0.9	-1.0	68.0*	-7.5
CCN(CC)CCN1C(=O)C(=O)/C(=C(/O)c2c(C)[nH]c(C(=O)OC)c2C)C1c1ccccc1 (stereo not given)	30.5*	nt	nt	15.7
CCN1CCCC1CNC(=O)C1CCN(Cc2nc(-c3cccc(Br)c3)oc2C)CC1 (stereo not given)	-1.0	-3.2	63.0*	-6.3
CCN1CCN(CCNC(=O)C2CCN(Cc3nc(-c4ccc(Cl)cc4)oc3C)CC2)CC1	-9.1	1.2	44.0*	2.1
CCOC(=O)N1CCC(N2Cc3cccc(C(=O)NC(C)c4ccc5c(c4)OCCO5)c3C2=O)CC1 (stereo not given)	-8.4	0.4	8.0	-0.7
COc1ccc(S(=O)(=O)Nc2ccccc2SC)cc1C	-1.2	-0.8	16.0	1.5
SMILES	FPR binder	QS inhibitor	Prostate diff	FPRL1 binder
N#Cc1c(-c2ccccc2)nc(N2CCCCCC2)[nH]c1=O	0.4	-0.8	7.0	-1.3
CSc1cccc(NC(=O)CSc2nc3ccccc3o2)c1	0.3	-1.5	4.0	6.9
O=C(O)CC1Oc2ccc(Cl)cc2NC1=O (stereo not given)	-38.1	4.4	3.0	36.7*
C=CCOc1ccc(C2C(C(=O)c3cccs3)=C(O)C(=O)N2c2nnc(C)s2)cc1 (stereo not given)	43.0*	nt	nt	20.9
CCCOc1cccc(C2C(C(=O)c3ccc(C)o3)=C(O)C(=O)N2CCCN(C)C)c1 (stereo not given)	-6.0	nt	nt	4.2
CCOC(=O)C1CCCN(C(=O)c2cc3c(=O)n4cccc(C)c4nc3n2C)C1 (stereo not given)	0.0	-2.8	7.0	0.8
Cc1nc2ccc(S(=O)(=O)NCC(=O)N3CCC(C)CC3)cc2s1	-2.8	-0.8	15.0	-0.3
CCOC(=O)c1ccccc1NC(=O)Cn1c(-c2nonc2N)nc2ccccc21	3.8	17.4	32.0*	-1.9
CCOCCCNC(=O)c1cc2c(-c3ccc(Cl)cc3)nn(C)c2s1	3.4	-4.6	0.0	-2.2
COc1ccc(Cl)c(NC(=O)NCCN2CCN(c3ccccc3)CC2)c1	6.6	0.1	18.0	0.3
Cc1ccc(S(=O)(=O)c2c(C)nn(C(C)(C)C)c2OC(=O)c2ccc(Br)o2)cc1	-3.8	51.7*	8.0	9.6
CCOC(=O)c1c(NC(=O)c2cc(C3CC3)on2)sc2c1CCCC2	9.6	-2.4	11.0	58.2*
CCc1c(C)nc(SCC(=O)Nc2ccc(Br)cc2)[nH]c1=O	8.9	79.6*	10.0	0.7
CN(CC(=O)N1CCc2ccccc21)S(=O)(=O)c1ccc(Br)s1	-0.7	-2.0	8.0	11.9
CNC(=O)c1cc2c(=O)n3cccc(C)c3nc2n1C	1.7	-3.2	13.0	-6.3
COc1ccc(NC(=O)c2nc[nH]c2C(=O)Nc2ccccc2C)cc1	-5.2	-3.3	8.0	11.8
O=C(Cc1ccc(-n2cccc2)cc1)NCc1cccs1	7.1	-9.9	nt	3.7
Cn1cccc1Cc1nnc(SCC(=O)Nc2ccccc2)n1-c1ccc(F)cc1	2.0	60.6*	4.0	-4.7
CC(C)C(=O)N1CCN(c2nc(-c3ccccc3)c3c(c2C#N)CCCC3)CC1	-4.7	57.3*	11.0	-4.9
COCCCN1C(=O)C(O)=C(C(=O)c2ccco2)C1c1ccccc1 (stereo not given)	42.9*	nt	nt	0.6
CCOC(=O)c1nn(-c2ccc(OC)cc2)c(=O)c2c(NC(=O)c3ccco3)scc12	5.5	-2.7	16.0	-6.3
Cc1cc(NC(=O)C2CCCCC2)nc2c1c(=O)oc1ccccc12	-14.9	-4.1	9.0	-15.2
COC(=O)C(NS(C)(=O)=O)(c1c(C)[nH]c2ccccc12)C(F)(F)F (stereo not given)	0.1	0.6	6.0	1.9
COc1ccc(Cl)c(N2CCN(CCCNC(=O)Nc3ccc(C)cc3)CC2)c1	-5.6	4.0	40.0*	-1.5
COc1ccc(-c2cn3cccnc3n2)cc1NC(=O)CC(C)C	3.1	-5.2	14.0	39.5*
CC(C)Oc1ccc(C2C(C(=O)c3ccco3)=C(O)C(=O)N2Cc2cccnc2)cc1 (stereo not given)	16.5	nt	nt	-2.2
Cc1ccc(S(=O)(=O)C2(C(=O)N3CCCCC3C)CC2)cc1 (stereo not given)	4.4	-4.3	3.0	-6.2

Screens from PubChem BioAssay.
